Data from PubChem BioAssay (NCI).
This is part of a sample that, as a whole, favours compounds with a hit. Of some 83,000 tested, about 20% had one in any assay.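 Method: cells in 96-well plates; compound added at one concentration; 48 h incubation; percent growth measured; values under 10 scored active.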 Values without a mark were called inactive. Calls of active or inactive are those of the source.

What was measured:
Assay in all cases: NCI-60 one-dose screen, 48 h (100 = growth as untreated, 0 = no growth, -100 = all killed)
Conditions in all cases: 10 µM
[1] = system: K-562 leukemia
[2] = system: MALME-3M melanoma
[3] = system: MDA-MB-231 breast
[4] = system: RXF 393 renal
[5] = system: SF-268 CNS
[6] = system: SF-295 CNS
[7] = system: SF-539 CNS
[8] = system: UACC-257 melanoma
[9] = system: M14 melanoma
[10] = system: HCT-15 colon

Row | Structure (SMILES) | growth [1] | growth [2] | growth [3] | growth [4] | growth [5] | growth [6] | growth [7] | growth [8] | growth [9] | growth [10]
1 | CCCC#CCN(CC)CC | 103% | 111% | 109% | 112% | 111% | 80.2% | 99.6% | 93.6% | 108% | 99.6%
2 | COc1ccc(OC)c2c1C(=O)CC2C (stereo not given) | 116% | 87% | 100% | 98.3% | 94.2% | 98% | 101% | 107% | 112% | 110%
3 | COc1ccc(Cl)cc1-n1nnc(-c2nc3ccccc3[nH]2)c1N | 94.5% | 63.8% | 86.1% | 74.2% | 62.6% | 58.7% | 91.6% | 95.4% | 89.3% | 94.1%
4 | O=C1C(c2ccccc2)C2C=CC(C2)N1O (stereo not given) | 96.9% | 109% | 102% | 104% | 107% | 122% | 113% | 105% | 111% | 106%
5 | COc1cccc(NC(=O)c2sc3nc4c(cc3c2N)C(O)CCC4)c1 (stereo not given) | 7.8% (active) | 81.3% | 23.9% | -0.406% (active) | 30.6% | 5.44% (active) | -17.6% (active) | 55% | 11.8% | 19.4%
6 | CN(C)C(=S)N/N=C\C=N/NC(=S)N(C)C | 1.44% (active) | 58.5% | 37.3% | 55.4% | 84.6% | 68.8% | 84.6% | 33.4% | 47.9% | 31.5%
7 | COc1ccc(/C=C2/CN(C(=O)c3ccccc3F)C/C(=C\c3ccc(OC)cc3)C2=O)cc1 | 2.77% (active) | 62.1% | 70.5% | 12.5% | 51.5% | 50.1% | 93.1% | 71.2% | 1.05% (active) | 18.2%
8 | Nc1nc(N)c2c(ccc3nccc32)[nH]1 | 16.6% | 58.7% | 73.5% | 56.5% | 46.6% | 34.4% | 57.9% | -9.73% (active) | 28.7% | 46.9%
9 | COc1ccc(Nc2ncnc3c2c(SC)nn3-c2ccccc2)cc1 | 94% | 93% | 93.4% | 81.3% | 95.1% | 88.7% | 99.3% | 106% | 94.4% | 89.2%
10 | O=C(Nc1ccccc1)Nc1cccc(-n2cc(-c3ccncc3)c(-c3ccc(O)c(Cl)c3)n2)c1 | 24.4% | 20.2% | 15.6% | 47% | 71.7% | -21.7% (active) | 0.346% (active) | 10.3% | 31.8% | 24.7%
11 | COc1cc(Cl)cc(-c2nn(-c3cccc(NC(=O)c4ccc(N5CCOCC5)c(C(F)(F)F)c4)c3)cc2-c2ccncc2)c1 | 4.03% (active) | 57.9% | 11.4% | 12.4% | 67.3% | 2.6% (active) | 52.1% | 63.6% | 56.7% | 17.3%
12 | CNc1ccc(CSc2ccc(C)cc2)cc1 | 119% | 94.4% | 33.4% | 64.2% | 69.6% | 103% | 56.3% | 93% | 84.7% | 89.2%
13 | CC1(C)Cc2c(sc3ncn4nc(-c5ccc(O)cc5)nc4c23)CO1 | 76.8% | 68.2% | 70.5% | 66.3% | 64.1% | 76.2% | 75.1% | 89.7% | 86.6% | 75.1%
14 | CCCCC(CCCCCC(CCCC)NCc1ccc2c(c1)OCO2)NCc1ccc2c(c1)OCO2 (stereo not given) | -72.3% (active) | -69.3% (active) | -86% (active) | -93.3% (active) | -96.8% (active) | -79.7% (active) | -100% (active) | -86.9% (active) | -100% (active) | -88% (active)
15 | CC/C(=C(/c1ccc(OCCN(C)C)cc1)c1ccc(OC(=O)CCC(=O)c2c(C)[nH]c(/C=C3\N=C(c4ccc[nH]4)C=C3OC)c2C)cc1)c1ccccc1 | 0.3% (active) | -9.96% (active) | -30% (active) | 15.2% | 31.2% | 33.5% | 49.7% | 45.5% | -66.6% (active) | 3.7% (active)
16 | COc1ccc2c(c1)O/C(=C\c1ccc([N+](=O)[O-])o1)C2=O | 2.05% (active) | -37.1% (active) | 8.07% (active) | -74% (active) | -5.87% (active) | 9.85% (active) | -43.2% (active) | -13.1% (active) | -15.5% (active) | 2.39% (active)
17 | c1ccc(CO[C@H]2CO[C@H]3[C@@H]2OC[C@H]3OCc2ccccc2)cc1 | 106% | 144% | 112% | 119% | 102% | 95.3% | 110% | 108% | 104% | 99.1%
18 | C[C@]12CC[C@@H]3c4ccc(O)cc4C[C@@H](O)[C@H]3[C@@H]1CC[C@@H]2O | 105% | 102% | 107% | 110% | 109% | 112% | 96.5% | 88.6% | 105% | 102%
19 | CC(C)(Cl)CCC1=C(Cl)C(=O)c2ccccc2C1=O | -20% (active) | 128% | 34.1% | 28.8% | 65.7% | 105% | 37.4% | 39.2% | 63.9% | 22.7%
20 | O=C(Nc1nc(-c2ccccc2Cl)cs1)c1cc(-c2ccc(Cl)cc2)nc2ccc(Cl)cc12 | 14.8% | 41.5% | 22% | 88.8% | 28.3% | 89.4% | -5.27% (active) | 66.8% | -2.68% (active) | 8.89% (active)
21 | O=C(/C=C/c1cc2ccccc2[nH]c1=O)c1ccc2c(c1)OCO2 | 87.4% | 78% | 94% | 112% | 93.6% | 100% | 88.2% | 94.2% | 87.3% | 97.6%
22 | COc1cc(C(=O)/C=C/c2cc(-c3cc(OC)c(OC)c(OC)c3)n[nH]2)cc(OC)c1OC | 4.46% (active) | -56% (active) | 3.71% (active) | -84.3% (active) | 4.97% (active) | 135% | -56.2% (active) | -1.5% (active) | 6.7% (active) | 3.63% (active)
23 | Nc1ccc2c(c1)Cc1cc(N)c(Br)cc1-2 | 99.7% | 104% | 116% | 111% | 109% | 76.8% | 83.1% | 109% | 102% | 97.3%
24 | O=S(=O)(Nc1ccccn1)c1ccc(N=Nc2ccc(O)c3ncccc23)cc1 | 6.51% (active) | -19.8% (active) | -2.1% (active) | 27.1% | 25% | 6.2% (active) | 10.8% | -23.5% (active) | 11.8% | 14.5%
25 | Nc1nc(N=Nc2ccc(O)cc2)cc(=O)[nH]1 | 106% | 96.4% | 98.7% | 74.4% | 111% | 94.9% | 96.6% | 112% | 101% | 101%
26 | CN(C)c1ccc(N=C2C=CC(=O)c3ccccc32)cc1 | 69.8% | -11.2% (active) | 59.5% | 81.2% | 73.9% | 60.5% | 88.7% | 65.3% | -18.2% (active) | 53.5%
27 | COc1ccc(OC)c(/C=C/c2nc(SCc3ccccc3)n(-c3ccc(Cl)cc3)n2)c1 | 18.2% | 34.9% | 67.1% | 82.8% | 57.7% | -15.4% (active) | 44.2% | 74% | 14.1% | 34%
